The record followed here is PubChem BioAssay.

Calls of active or inactive are those of the source. Unless noted, how the calls were made is not given here.

Assay [1] is described as follows: HepG2 liver cancer cell viability effects, profiling panel, resazurin fluorescence, 24 h, PK04 Diversity Set (AID 1172). Further: test concentration not given here. Conditions: higher = more signal. For orientation: Alamar Blue is a resazurin reagent that responds to reducing activity.
Assay [2] can be described thus: basal S. cerevisiae growth modulation, no modifier, primary screen, OD600, strain BY4716, 24 h, basal condition (AID 1173). Conditions: OD600, 24 h, higher = more signal, called active from +8 up or from −8 down.
The nature of assay [3]: MM1S myeloma cell viability, profiling panel, resazurin fluorescence, basal, 24 h, PK04 Diversity Set (AID 1174).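 Further: MM1S multiple myeloma cell line; test concentration not given here.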 Conditions: higher = more signal, called active from +8 up or from −8 down.
Assay [4] concerns the target Dihydroorotate dehydrogenase (quinone), mitochondrial (Plasmodium falciparum (isolate 3D7)) (UniProt Q08210). Description: PfDHODH enzyme inhibitors, primary screen, biochemical, C-terminal His tag, absorbance 600 nm (AID 1175).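 Further: recombinant parasite enzyme with a five histidine tag at its C terminus; test concentration not given here.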 Conditions: DCIP absorbance 600 nm, higher = more signal, called active from +8 up or from −8 down.
Assay [5] is described as follows: P. aeruginosa biofilm formation inhibitors, primary screen, strain PAO1, LB-PBS medium, absorbance 600 nm (AID 1176). Further: test concentration not given here. Conditions: P. aeruginosa PAO1 growth/biofilm, A600, 12 h; higher = more signal.
Assay [6] is described as follows: S. cerevisiae RM11-1a growth modifiers, primary screen, strain RM11-1a, OD600, basal, 24 h (AID 1177).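 Further: cultures grown under basal conditions with no added stressor; test concentration not given here.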 Conditions: OD600, 24 h, higher = more signal, called active from +8 up or from −8 down.
Assay [7] is described as follows: E. coli acrAB mutant growth effects, primary screen, E. coli filamentation inducers, strain DRC39, OD650, 24 h (AID 1178).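 Further: growth measured as culture turbidity by optical density at 650 nm; test concentration not given here.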 Conditions: higher = more signal, called active from +8 up or from −8 down.
Assay [8] in a line: E. coli acrAB mutant growth effects, primary screen, E. coli filamentation inducers, strain DRC39, OD650, 48 h (AID 1179).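 Further: screen aims at cell division blockers that make cells filament.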 Conditions: E. coli DRC39 delta-acrAB growth, higher = more signal, called active from +8 up or from −8 down.
Assay [9] is described as follows: RPMI8226 myeloma cell viability, profiling panel, resazurin fluorescence, basal, 24 h, PK04 Diversity Set (AID 1180).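 Further: RPMI8826 multiple myeloma cell line at 5000 cells per well; test concentration not given here.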 Conditions: higher = more signal.
The target in assay [10] is E3 ubiquitin-protein ligase XIAP (Homo sapiens) (UniProt P98170). Briefly: XIAP binders, primary screen, biophysical, small-molecule microarray, fluorescence 635 nm (AID 1181).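 Further: score merges 667 nm emission and signal to noise over triplicate slides.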 Conditions: small-molecule microarray binding, higher = more signal.
Sequence of E3 ubiquitin-protein ligase XIAP (Homo sapiens) (P98170 whole entry, looked up): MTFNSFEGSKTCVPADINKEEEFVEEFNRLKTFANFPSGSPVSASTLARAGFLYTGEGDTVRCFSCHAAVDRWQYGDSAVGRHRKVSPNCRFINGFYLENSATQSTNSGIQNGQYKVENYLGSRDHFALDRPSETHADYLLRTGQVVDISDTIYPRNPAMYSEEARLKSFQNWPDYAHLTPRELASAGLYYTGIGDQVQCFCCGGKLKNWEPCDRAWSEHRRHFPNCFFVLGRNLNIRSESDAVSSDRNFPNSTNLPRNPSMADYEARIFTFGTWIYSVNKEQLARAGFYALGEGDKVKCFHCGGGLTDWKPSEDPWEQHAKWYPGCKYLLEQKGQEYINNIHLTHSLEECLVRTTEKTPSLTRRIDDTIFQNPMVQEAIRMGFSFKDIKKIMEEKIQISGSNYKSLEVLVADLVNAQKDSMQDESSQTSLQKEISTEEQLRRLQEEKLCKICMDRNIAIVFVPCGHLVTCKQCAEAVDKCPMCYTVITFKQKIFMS

Sequence of Dihydroorotate dehydrogenase (quinone), mitochondrial (Plasmodium falciparum (isolate 3D7)) (Q08210 whole entry, looked up): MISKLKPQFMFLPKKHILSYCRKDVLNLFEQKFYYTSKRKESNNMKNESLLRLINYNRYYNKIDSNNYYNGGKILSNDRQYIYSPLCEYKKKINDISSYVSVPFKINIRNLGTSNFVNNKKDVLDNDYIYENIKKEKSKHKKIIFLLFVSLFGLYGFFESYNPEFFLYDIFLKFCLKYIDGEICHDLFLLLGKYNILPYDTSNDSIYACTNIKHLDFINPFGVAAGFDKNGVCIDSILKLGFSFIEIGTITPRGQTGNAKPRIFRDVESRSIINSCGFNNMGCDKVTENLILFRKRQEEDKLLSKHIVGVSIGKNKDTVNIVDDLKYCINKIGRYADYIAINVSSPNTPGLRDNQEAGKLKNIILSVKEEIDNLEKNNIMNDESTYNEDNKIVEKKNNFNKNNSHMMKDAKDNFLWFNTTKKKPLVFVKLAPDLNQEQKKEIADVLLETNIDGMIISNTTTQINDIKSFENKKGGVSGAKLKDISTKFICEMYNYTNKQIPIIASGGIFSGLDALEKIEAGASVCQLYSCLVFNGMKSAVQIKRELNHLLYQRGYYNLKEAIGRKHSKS

As to `CC(C)OC(=O)CC(=O)CC(O)c1cccc([N+](=O)[O-])c1` (stereo not given), the z-score in assay [1] was -0.476; in [2], -3.08 (inactive); in assay [3], 0.326 (inactive); in assay [5], 1.1 (inactive); in assay [6], -2.42 (inactive); in assay [7], 0.704 (inactive). The figures for the z-score in [8] and in assay [9] were 2 (inactive) and 0.083, respectively. The composite z-score in [4] is -2.1 (inactive); in assay [10] it was 0.15.

On to `O=C1C[C@@](C(=O)NCc2ccccc2)(c2ccc([N+](=O)[O-])cc2)[C@@H](c2ccc(CO)cc2)N1C1CCCCC1`, for which the z-score is -0.563 in assay [1]; -0.517 (inactive) in [2]; -0.163 (inactive) in assay [3]; -0.0654 (inactive) in assay [5]; -1.02 (inactive) in assay [6]; 0.639 (inactive) in assay [7]. In addition, the z-score in assay [8] was 1.46 (inactive); in [9] it was -0.0381. For the same compound, the composite z-score was -1.58 (inactive) in assay [4] and -0.031 in assay [10].

`O=C1NC(=O)C2C1C=CC(C(O)c1ccc(B(O)O)cc1)N2Nc1ccc(Cl)cc1Cl` (stereo not given): the z-score in assay [1] was -1.97; in assay [2] it was -7.76 (inactive); in assay [3], -1.19 (inactive); in [5], 1.29 (inactive); in assay [6], 1.48 (inactive); in assay [7] it was 0.0436 (inactive). Besides, the z-score in assay [8] was -1.52 (inactive); in assay [9], -1.78. Besides, the composite z-score in assay [4] was -0.0575 (inactive); in [10] it was 0.0049.

Regarding `CC(C)=CCCC=C(C)C(O)C1C=CC2C(=O)N(c3ccccc3)C(=O)C2N1Nc1ccc(C#N)cc1` (stereo not given), the z-score in assay [1] is -1.53; in [2], -0.101 (inactive); in assay [3], -1.79 (inactive); in assay [5], 1.36 (inactive); in assay [6] it was -1.63 (inactive); in [7], -0.0959 (inactive). In addition, the values for the z-score in assay [8] and in assay [9] were 0.65 (inactive) and -2.19, respectively. Also, the composite z-score in [4] is -1.49 (inactive); in assay [10], 0.146.

For the compound `O=C(NCC(O)CO)C1N=C(c2ccc(OCCCO)cc2)N(c2ccccc2)O1` (stereo not given), the z-score is -0.664 in [1]; -0.732 (inactive) in assay [2]; -0.783 (inactive) in assay [3]; -1.41 (inactive) in [5]; -0.406 (inactive) in [6]; 0.015 (inactive) in assay [7]. Besides, the z-score was -0.003 (inactive) in assay [8] and -1 in [9]. For the same compound, the composite z-score in assay [4] was -0.568 (inactive); in [10], -0.142.

As to `COC(=O)[C@@]1(Cc2ccc(OC)cc2)[C@H]2c3cc(C(=O)N4CCCC4)n(Cc4ccc(Cl)c(C(F)(F)F)c4)c3C[C@H]2CN1C(=O)c1ccccc1`, the z-score was 0.27 in [1]; 0.681 (inactive) in assay [2]; -0.267 (inactive) in [3]; 0.135 (inactive) in assay [5]; 0.276 (inactive) in assay [6]; -0.88 (inactive) in [7]. The z-score in assay [8] is 0.404 (inactive); in assay [9] it was -0.859. Besides, the composite z-score in assay [4] is -0.902 (inactive); in assay [10] it was -0.064.

In the case of `[N-]=[N+]=Nc1ccccc1[C@@H]1OC(c2ccc(OCCCO)cc2)=N[C@]1(CCS(=O)(=O)c1ccccc1)C(=O)NCC(O)CO` (stereo not given in full), the z-score was 0.396 in assay [1]; 0.143 (inactive) in [2]; 0.321 (inactive) in assay [3]; 0.317 (inactive) in assay [5]; 0.777 (inactive) in assay [6]; 0.125 (inactive) in [7]. Also, the z-score in [8] was 0.638 (inactive); in assay [9], -0.315. For the same compound, the composite z-score in [4] was 0.612 (inactive); in assay [10] it was -0.201.

For the compound `C=C(CCCC)/C(=C/C[C@H](OC(=O)c1ccncc1)c1cccc(OCCO)c1)c1cnc2ccccc2c1`, the z-score in assay [1] is -0.0769; in assay [2], 0.527 (inactive); in assay [3] it was -0.737 (inactive); in [5] it was 0.236 (inactive); in assay [6] it was -0.364 (inactive); in assay [7] it was -0.566 (inactive). The z-score in assay [8] is -0.635 (inactive); in assay [9], -0.82. Besides, the results for the composite z-score in assay [4] and in assay [10] were -2.67 (inactive) and 0.291, respectively.

For `CCCCCCc1nc(Cc2cc(OC)c(OC)c(OC)c2)cc2c1[Si](C(C)C)(C(C)C)O[C@H]2c1ccccc1`, the z-score in assay [1] was 0.915; in [2], 1.12 (inactive); in assay [3], -0.111 (inactive); in assay [5], 0.374 (inactive); in assay [6], 0.202 (inactive); in [7], -0.373 (inactive). Further, the z-score is -0.585 (inactive) in [8] and -0.83 in assay [9]. In addition, the results for the composite z-score in assay [4] and in [10] were 0.364 (inactive) and -0.491, respectively.

Take `C[C@@H]1ON(c2ccccc2)[C@H](c2ccccc2)[C@H]1C(=O)O`: the z-score in assay [1] is 0.0656; in [2], 0.0157 (inactive); in assay [3], -0.0211 (inactive); in assay [5], 0.188 (inactive); in assay [6], 0.058 (inactive); in assay [7], -0.636 (inactive). Moreover, the z-score was -1.02 (inactive) in assay [8] and 0.481 in [9]. Further, the composite z-score was 0.341 (inactive) in [4] and -0.0343 in assay [10].

For the compound `Cc1ccc(S[C@]2(C(=O)NC3CC3)CC(=O)N(C(C)C)[C@@H]2c2ccc(CO)cc2I)cc1`, the z-score in assay [1] was 0.0662; in [2], -3.47 (inactive); in [3], -2.29 (inactive); in assay [5] it was -0.227 (inactive); in [6], -2.02 (inactive); in assay [7], 0.741 (inactive). The z-score in [8] was 0.617 (inactive); in assay [9], -2.37. Besides, the composite z-score was -0.632 (inactive) in assay [4] and -0.02 in [10].

In the case of `CC1=C([C@H](O)CCc2ccccc2)[C@H](CO)n2c(=O)n(-c3ccccc3)c(=O)n2C1`, the z-score in [1] was 0.331; in [2] it was -2.79 (inactive); in [3], 0.199 (inactive); in assay [5], 0.589 (inactive); in [6], -1.97 (inactive); in [7] it was 1.19 (inactive). Besides, the values for the z-score in assay [8] and in [9] were 1.35 (inactive) and 0.12, respectively. For the same compound, the composite z-score in assay [4] is -1.34 (inactive); in assay [10] it was -0.237.

In the case of `COCCCNC(=O)[C@@]1(CCC(=O)OC(C)(C)C)COC(c2ccc(OCCCO)cc2)=N1`, the z-score in [1] was 1.18; in [2], -0.579 (inactive); in [3], 1.27 (inactive); in [5], -0.978 (inactive); in assay [6], -0.561 (inactive); in assay [7], 0.391 (inactive). The z-score was 0.624 (inactive) in [8] and 0.928 in assay [9]. For the same compound, the results for the composite z-score in assay [4] and in assay [10] were -0.176 (inactive) and -0.0272, respectively.
